# High-throughput results deposited in PubChem BioAssay by National Center for Advancing Translational Sciences (NCATS).
# LmPK inhibitor: qHTS Assay for Inhibitors of Leishmania Mexicana Pyruvate Kinase (LmPK) | Q27686 | purified LmPK, Kinase-Glo ATP luminescence, 1 h | Potency, µM (doses to about 57.5 µM), inactives show top-dose activity change, negative = inhibition, usual class: inhibitors | 290,000 compounds, 0.37% hits | AID 1721, 2009; further: potency means the concentration at half of the fitted maximal effect; on the % scale 0 is the no-effect control and ±100 the full control effect
#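 Purified LmPK (0.1 nM) converted ADP (0.1 mM) to ATP with PEP (0.5 mM) in imidazole buffer pH 7.2 with KCl and MgCl2, 1 h at room temperature. ATP was read by Kinase-Glo luminescence; data normalized to uninhibited and no-enzyme controls.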
# CHX counter: Cycloheximide Counterscreen for Small Molecule Inhibitors of Shiga Toxin. cell reporter, cycloheximide protein synthesis inhibition counterscreen. max response, %. 300,000 compounds, 12% hits; in the data active means max response mostly above about 13%, no sharp cut-off; inactive means mostly below about 14%; further: read at 38.3 µM for the half of the compounds with a filed dose; 0% is about no effect
# RE007 growth inh: qHTS Assay for Inhibitors of the HIV-1 protein Vpr; 360,000 compounds, 0.21% hits; Potency, µM (top dose mostly 92.2 µM), for inactives: at the top dose activity change, negative = less growth, most hits filed as inhibitors; AID 651644, 2012; S. pombe RE007 Vpr strain, BacTiter-Glo ATP luminescence, 24 h; active means well fitted falling curve with a large enough effect; inconclusive means small, poorly fitted or top-dose-only effect; inactive means no such curve, though single readings can be large or run the other way; further: potency means the concentration at half of the fitted maximal effect; on the % scale 0 is the no-effect control and ±100 the full control effect; nearly all actives have a fitted effect of over 50% in size
#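 Fission yeast RE007 carrying one integrated HIV-1 vpr copy, seeded at OD 0.01 in PMG+AL medium with 23 nL pinned compound. Grown 24 h at 30 degrees; viability read by BacTiter-Glo luminescence after 5 min.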
# Shiga inhibitor: A qHTS for Small Molecule Inhibitors of Shiga Toxin; inhibition, % at 38.7 µM; Vero cells, Shiga toxin protein synthesis inhibition reporter; 290,000 compounds, 9.2% hits; AID 2315, 2010; in the data active means inhibition mostly above about 28%, no sharp cut-off; inactive means mostly below about 43%; further: 0% is about no effect
# FBPA Giardia inh: qHTS Assay for Inhibitors of Fructose-1,6-bisphosphate Aldolase from Giardia Lamblia; A8B2U2; Potency, µM (series often up to 59.6 µM), for the others: at the top dose activity, negative = inhibition, most hits filed as inhibitors; 290,000 compounds, 0.71% hits; purified Giardia FBPA; AID 2451, 2010; further: potency means the concentration at half of the fitted maximal effect; on the % scale 0 is the no-effect control and ±100 the full control effect; nearly all actives have a fitted effect of over 55% in size
# Target sequence (A8B2U2 whole entry, looked up): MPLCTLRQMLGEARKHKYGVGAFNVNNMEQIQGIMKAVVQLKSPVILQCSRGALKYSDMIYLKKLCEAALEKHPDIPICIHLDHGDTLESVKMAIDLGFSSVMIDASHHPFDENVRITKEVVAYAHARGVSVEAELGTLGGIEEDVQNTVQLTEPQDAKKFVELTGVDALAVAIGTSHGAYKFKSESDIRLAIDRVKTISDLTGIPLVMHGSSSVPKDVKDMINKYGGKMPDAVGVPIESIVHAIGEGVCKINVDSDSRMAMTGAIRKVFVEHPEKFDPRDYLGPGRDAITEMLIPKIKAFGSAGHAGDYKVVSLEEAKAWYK
#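 Giardia FBPA (40 nM reagent) was preincubated 10 min at RT with compound (up to 57.5 uM final), then substrate plus GAPDH/TPI/NAD/arsenate coupling system with diaphorase/resazurin was added; resorufin fluorescence (525/598 nm) was read after 20 min.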
# TbPYK inhibitor: qHTS of Trypanosoma Brucei Inhibitors; 410,000 compounds, 0.12% hits; pyruvate kinase (Trypanosoma brucei), Q57TT1; TbPYK enzyme, Kinase-Glo Plus ATP luminescence, 45 min; Potency, µM (top dose mostly 76.8 µM), for inactives: at the top dose activity, negative = inhibition, usual class: inhibitors; further: potency means the concentration at half of the fitted maximal effect; on the % scale 0 is the no-effect control and ±100 the full control effect; nearly all actives have a fitted effect of over 50% in size
#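 Luminescence from Kinase-Glo Plus, added after a 45-minute room-temperature reaction, served as the end-point read-out. The enzyme and substrate were preincubated with compound before ADP (130 uM final) initiated turnover. Concentration-effect curves came from normalized qHTS data.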
# * marks the source's active call; other numbers are inactive results; ? = inconclusive; . = no result shown; [ ] = dose if it differs, or a comment. This is one part of a sample in which hits are shown more often than they occur. Unless noted, the call rests on the fitted dose curve; in most records, active means well fitted curve in the direction sought with a large enough effect; inconclusive means small, poorly fitted or top-dose-only effect, or another doubt; inactive means no such curve, though single readings can be large; an effect the other way counts as inactive or inconclusive.
SMILES,LmPK inhibitor,CHX counter,RE007 growth inh,Shiga inhibitor,FBPA Giardia inh,TbPYK inhibitor
CCCc1cc(=O)oc2cc(OCc3ccc(C(=O)O)cc3)ccc12,6%,47*,16%,130*,9%,-4%
Cn1nnc(-c2ccc(OCc3ccccc3F)cc2)n1,?,44*,-9%,94*,2%,-19%
Cn1c2c(c(=O)n(C)c1=O)C(C(F)(F)F)(C(F)(F)F)N=C(c1ccc(Cl)cc1)N2,0%,6,-12%,-14,4%,-3%
CSCCC(NC(C)=O)C(=O)Oc1ccc2c3c(c(=O)oc2c1)CCCC3 (centres undefined),0%,12,5%,5,-2%,4%
O=C(CNS(=O)(=O)c1cccc(Cl)c1)Nc1ccc(-c2nc3ccccc3s2)cc1,-2%,34*,-7%,43*,0%,-4%
COC(=O)c1cc2c(ccn2-c2ccc(F)cc2)n1Cc1cccc(OC)c1,4%,-3,5%,-13,-4%,-10%
Cc1ccc(Nc2nc(N)nc(CSc3nnc(-c4ccncc4)o3)n2)cc1,1%,14*,15%,48*,3%,-2%
C=CC1=C2C=C(C3CC3)N(CCOC)C=C2C(=O)C(C)(OC(=O)c2ccco2)C1=O (centres undefined),-3%[11.5 µM],.,.,.,?,.
CCOC(=O)c1cc(-c2ccc(C)cc2)n(CC(=O)Nc2ccc(OC)cc2OC)c1C,.,.,.,.,.,1%
Cc1ccc2c(=O)c(C(=O)c3ccccc3)cn(CC(=O)Nc3ccc4c(c3)OCCO4)c2n1,.,.,.,.,.,1%
Oc1[nH]c2ccccc2c1N=Nc1cccc(Cl)c1,5%,28*,?,34*,-6%,-2%
COCCn1c(C)cc(C(=O)COC(=O)c2ccc(S(=O)(=O)N(C)C)cc2)c1C,.,.,-11%,.,.,4%
O=C(O)c1ccc(N=Nc2c(O)[nH]c3ccc(Br)cc23)cc1,4%,56*,.,111*,-17%,-9%
Cc1ccc(NC(=O)NCc2cccnc2)cc1Cl,-10%,32*,-9%,39*,.,-15%
CCc1ccc2ncc3c(-c4ccc(F)cc4)nn(CC(=O)NCc4ccccc4)c3c2c1,.,.,.,.,.,-3%
C/C(=N\Nc1ccc(S(N)(=O)=O)cc1[N+](=O)[O-])c1ccccc1O,-9%,-2,1%,-7,0%,-3%
OC[C@@H]1CCCN1Cc1nc(-c2cccs2)no1,7%,19*,-4%,51*,-2%,-8%
COC(=O)N[C@@H](/C=C/c1ccccc1)C[N+](=O)[O-],.,.,.,.,0%,.
COc1ccc(NC(=O)O/N=C/c2ccc(Br)cc2)cc1,10%,15,-14%,37,-8%,-2%
O=C1C=CC(=Nc2ccc3c(c2)Cc2cc(F)ccc2-3)O1,.,.,3.2µM*,.,.,?
Cc1ccc(NC(=O)c2cccc(Cl)c2)nc1,-25%,29*,-20%,161,1%,-1%
CCOC(=O)CNC(=O)C(CO)NC(=O)OCc1ccccc1 (centres undefined),-1%,26*,2%,6,16%,4%
Cc1ccc(-c2nc3cnccn3c2Nc2ccccc2)o1,6%,15,15%,12,-8%,-13%
COc1cccc(/C=C/c2nc(C#N)c(N3CCCCC3)o2)c1,.,.,.,.,.,0%
COc1ccc2cc(CNc3ccccc3)c(=O)n(CC(=O)Nc3ccc(C)cc3C)c2c1,.,.,.,.,.,-6%
O/N=C/c1ccn(-c2ccc(Br)cc2)c1,-10%,40*,-21%,69*,-2%,-3%
O=C(NC1CCCC1)C1CC(c2ccc(F)cc2)=NO1 (centres undefined),-5%,42*,-9%,69*,0%,1%
COc1ccc(/C=N/NC(=O)c2ccoc2C)cc1COc1ccc(Cl)cc1,-1%,33*,-27%,91*,10%,0%
